PubChem BioAssay (NCI)
Compounds without any hit were thinned out: in the full panel of roughly 79,000, 15% have a hit. Calls of active or inactive are those of the source. Cut-off read from the data, not from the text of the source: active = growth inhibition above about 70%; inactive = the rest.

Assays:
[1] = NCI Yeast Anticancer Drug Screen. Data for the rad50 strain (AID 155);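 note: 0% = growth of vehicle-only cultures of the same strain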; conditions: S. cerevisiae rad50 strain growth inhibition; at 50.0 µM; active compounds read high
Outline: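 Growth of the mutant yeast was measured after compound exposure and referenced to vehicle-treated cultures.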

[2] = NCI Yeast Anticancer Drug Screen. Data for the mec2-1 strain (AID 157); conditions: S. cerevisiae mec2-1 strain, at 50.0 µM, active compounds read high
Outline: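 Readout is yeast growth inhibition, normalised to vehicle-treated controls, in the mec2-1 strain exposed to compound.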

[3] = NCI Yeast Anticancer Drug Screen. Data for the sgs1 mgt1 strain (AID 161);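 note: 0% = growth of cultures given vehicle only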; conditions: S. cerevisiae sgs1 mgt1 strain, at 50.0 µM, active compounds read high
Outline: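 This yeast growth screen uses a strain with defined DNA-repair lesions; compound-treated growth is compared with vehicle-treated growth.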

[4] = NCI Yeast Anticancer Drug Screen. Data for the cln2 rad14 strain (AID 165);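 note: 0% = growth equal to vehicle treated cultures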; conditions: S. cerevisiae cln2 rad14 strain, at 50.0 µM, active compounds read high
Outline: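 Relative to vehicle controls, growth inhibition of compound-treated cln2 rad14 yeast was recorded.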

[5] = NCI Yeast Anticancer Drug Screen. Data for the bub3 strain (AID 167); conditions: S. cerevisiae bub3 mutant strain, at 50.0 µM, active compounds read high
Outline: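 Whole-cell yeast assay. The mutant strain was incubated with compounds, and growth inhibition was determined by comparison with vehicle-treated cells.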

[6] = NCI Yeast Anticancer Drug Screen. Data for the mlh1 rad18 strain (AID 175); conditions: S. cerevisiae mlh1 rad18 strain growth inhibition; at 50.0 µM; active compounds read high
Outline: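 Test agents were incubated with a yeast strain of defined genotype (DNA damage repair defect). Inhibition of growth was derived by comparison with vehicle-exposed cultures.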

Measured: growth inhibition

CC(C)(C)C1CCC2c3c([nH]c4ccccc34)C3C(=O)N(c4ccc(C#N)cc4)C(=O)C3C2C1 (configuration not stated)
inactive: [1] 53.3% | [2] 50.2% | [3] 54.9% | [4] 16.9% | [5] 38.6% | [6] 38.8%

COc1ccc(C(=O)/C(Br)=C\C(=O)O)cc1
inactive: [1] 16.8% | [2] 24.4% | [3] 5.4% | [4] 28.6% | [5] 23.9% | [6] 7%

COC(=O)C(=O)C1CSC2=C(CS(=O)(=O)c3ccccc32)C1=O (configuration not stated)
inactive: [1] -4.55% | [2] -9.5% | [3] -10.6% | [4] -2.15% | [5] -17.5% | [6] -2.1%

C=C(C)COCc1ccc(C(C)(C)CC(C)(C)C)cc1
inactive: [1] -14.6% | [2] -10.3% | [3] -9.85% | [4] -23.5% | [5] -15.4% | [6] 1.55%

Cc1cnc2nc(C)c(C)nc2n1
inactive: [1] 12.3% | [2] 1.55% | [3] 2.35% | [4] -0.95% | [5] -0.85% | [6] 4.95%

O=C1CN(CN2CCOCC2)C(=O)CN1CN1CCOCC1
inactive: [1] 39.3% | [2] 19.1% | [3] 44% | [4] 18.6% | [5] 36.2% | [6] 32.9%

COc1cc(NC(C)CCCNC(C)C)c2nccc(C)c2c1 (configuration not stated)
inactive: [1] 17.4% | [2] 16.3% | [3] 20.9% | [4] 3.25% | [5] 11.6% | [6] 27.9%

O=C1CSC(c2cccc(Cl)c2)N1c1ccc(-n2c(-c3ccccc3)nc3ccccc3c2=O)cc1 (configuration not stated)
inactive: [1] -4.3% | [2] 9.65% | [3] 8.9% | [4] -15.9% | [5] 9.2% | [6] -6.8%

O=C(c1ccc(Cl)s1)C(Cl)C(Cl)c1ccc(Cl)s1 (configuration not stated)
inactive: [1] -20.5% | [2] -2.4% | [3] 1.2% | [4] -12.4% | [5] 29.6% | [6] -3.55%

Cc1ccc(NC(=S)Nc2ccccc2F)cc1
inactive: [1] -8% | [2] -13.2% | [3] -2.2% | [4] -28.8% | [5] 43.5% | [6] 10%

Cc1cc2cc3c(C)cc(=O)oc3c(C)c2o1
inactive: [1] -35.1% | [2] -37.1% | [3] -28.4% | [4] -8.35% | [5] -10.5% | [6] -17.6%

CCOC(=O)C(=CNc1ccc(S(N)(=O)=O)cc1)C(=O)OCC
inactive: [1] 13.7% | [2] 7.95% | [3] -31.1% | [4] 5.6% | [5] -14% | [6] -26.2%

COc1ccc(C(C)=C(C#N)C#N)cc1
inactive: [1] 18.9% | [2] 2.7% | [3] -5.65% | [4] 16.1% | [5] 20.4% | [6] 13.1%

COc1cc2c(cc1OC)[C@H]1C(COC(=O)c3ccccc3)CSC(=Nc3ccccc3)N1CC2 (some centres not stated)
inactive: [1] 21.9% | [2] 17.6% | [3] 36% | [4] 49.8% | [5] 36.9% | [6] 22.3%

COc1ccc(N2C(=O)CSC2c2c[nH]c3ccccc23)cc1 (configuration not stated)
inactive: [1] -39.2% | [2] -43.5% | [3] -49.6% | [4] -16.1% | [5] -44% | [6] -47%

COc1cc2c(cc1OC)C(C(c1ccccc1)c1ccccc1)N(C)CC2 (configuration not stated)
inactive: [1] 9.9% | [2] 9.25% | [3] -16.7% | [4] 20.6% | [5] 3.25% | [6] 20.6%

Nc1ccc(S(=O)(=O)O)cc1N
inactive: [1] -15.3% | [2] -11.1% | [3] -8% | [4] -19.5% | [5] 2.95% | [6] -4.5%

Oc1c(Cl)c(Cl)c(O)c2ccccc12
inactive: [1] -3.7% | [2] -0.95% | [3] 7.15% | [4] 44.2% | [5] 8.1% | [6] -52.9%

CCN(c1ccccc1)c1nsc(Cl)n1
inactive: [1] -3.25% | [2] -10.8% | [3] -15.9% | [4] -9.4% | [5] 8.25% | [6] -16%

CCOc1ccc(N2CC(=O)N3CCCC(c4ccccc4)N3C(=O)C2)cc1 (configuration not stated)
inactive: [1] -23.7% | [2] -10.9% | [3] 13.4% | [4] 4.9% | [5] 12.1% | [6] 8.55%

Cc1cc2nc(-c3ccccc3O)[nH]c2cc1C
inactive: [1] -14.2% | [2] -29.9% | [3] -5.25% | [4] 2.1% | [5] -29.6% | [6] 9.35%

Nc1nc(-c2ccccc2)cc(-c2cc(Cl)ccc2O)n1
inactive: [1] 13.9% | [2] -0.55% | [3] -3.1% | [4] 20.5% | [5] 6.4% | [6] 6.55%

C[C@@]12CCC[C@H]1[C@@H]1CCC3=CC(=O)CC[C@]3(C)[C@H]1CC2
inactive: [1] 4.15% | [2] 1.45% | [3] -5.55% | [4] -27.1% | [5] 10.7% | [6] 1.05%

Cc1nn(C)c2ncnc(N)c12
inactive: [1] 10.8% | [2] 0.55% | [3] 17% | [4] -7.8% | [5] -8.85% | [6] 7.7%

COc1ccc(N/N=C(/c2ccccc2)c2noc(-c3ccccc3)n2)cc1
active: [1] 79.5% | [2] 92.2% | [3] 88.8% | [4] 89.3% | [5] 94.1% | [6] 92.6%

O=[N+]([O-])c1ccc(C2NC(c3ccccc3)c3c(ccc4ccccc34)O2)cc1 (configuration not stated)
inactive: [1] 41% | [2] 2.75% | [3] 23.8% | [4] -1.35% | [5] -0.25% | [6] 4.3%

CC(C1=CC=C2[C@@H]3CCC4CC(N(C)C)CC[C@]4(C)C3CC[C@]12C)N(C)C=O (some centres not stated)
inactive: [1] 6.8% | [2] 8.6% | [3] -16.2% | [4] 6.35% | [5] 4.45% | [6] 1.65%

CC(C)(c1ccc([N+](=O)[O-])cc1)c1ccc(N)c([N+](=O)[O-])c1
inactive: [1] 0.65% | [2] -9.65% | [3] -10.6% | [4] 0.1% | [5] -9.1% | [6] -13.1%

c1ccc2c(-c3cnc(-c4ccc(-c5ncc(-c6cccc7ccccc67)o5)cc4)o3)cccc2c1
inactive: [1] -14.9% | [2] -2.45% | [3] 0.5% | [4] -52.6% | [5] -1.1% | [6] -16.4%

COc1cc(-c2ccc(N=Nc3ccc(N)nc3N)c(OC)c2)ccc1N=Nc1ccc(N)nc1N
inactive: [1] 6.9% | [2] -3.9% | [3] 23.3% | [4] 12.4% | [5] -1.45% | [6] 11.7%

O=S(=O)(O)C(O)Cc1cccc2ccccc12 (configuration not stated)
inactive: [1] 2.2% | [2] -8.25% | [3] 1.3% | [4] -40.2% | [5] -17.8% | [6] -0.3%

O=C1C2C3CC4C5CC(C1C53)C42 (configuration not stated)
inactive: [1] 4.85% | [2] -7.45% | [3] 3.35% | [4] 5.05% | [5] -5.4% | [6] 1.7%

CCc1cccc(C)c1NC(=O)C(=O)Cc1nc2ccccc2s1
inactive: [1] 0.75% | [2] -7.6% | [3] -9.8% | [4] -2.15% | [5] -58% | [6] -6.15%

O=C(/C=C\c1cccc2ccccc12)c1cccc2ccccc12
inactive: [1] 35.5% | [2] 12.8% | [3] 0.55% | [4] -4.75% | [5] 23.1% | [6] 34.4%

CC(=O)OCCn1c([N+](=O)[O-])cnc1/C=[N+](/C)[O-]
inactive: [1] 11.2% | [2] 16.9% | [3] 16.8% | [4] 1.9% | [5] 9.85% | [6] 33.3%

[N-]=[N+]=Nc1ccccc1-c1ccc([N+](=O)[O-])cc1
inactive: [1] -12.9% | [2] -11.5% | [3] 11.1% | [4] -32.2% | [5] 1.2% | [6] 29.6%

C[n+]1cc(I)cc2ccccc21
inactive: [1] 3.85% | [2] -3.45% | [3] -9.55% | [4] -0.2% | [5] 4.05% | [6] 5.05%

COc1ccc(C(=O)OC2CCCN(C(=O)c3ccc(OC)cc3)C2)cc1 (configuration not stated)
inactive: [1] 0.75% | [2] 2.5% | [3] 0.8% | [4] 0.8% | [5] 10.7% | [6] -5.55%

Cc1ccc(/C=C2\CCCC(C(NO)c3ccc(C)cc3)C2=NO)cc1 (configuration not stated)
inactive: [1] -10.9% | [2] -20.2% | [3] 3.1% | [4] 1.2% | [5] -6.6% | [6] -9.25%

COc1ccccc1C(=O)C1OC1c1ccc(Cl)cc1Cl (configuration not stated)
inactive: [1] 19.1% | [2] -9.7% | [3] -6.9% | [4] -32% | [5] 6.85% | [6] 5.05%

COC(=O)CC1OCC=C2CN3CCC45C6=CC(=O)C(=O)C([N+](=O)[O-])=C6NC4C1C2CC35 (configuration not stated)
inactive: [1] 0.8% | [2] -22.4% | [3] -15.4% | [4] 8.3% | [5] -4.8% | [6] -17.8%

COC(=O)CC(C)(O)CCCC(C)C (configuration not stated)
inactive: [1] 11.2% | [2] -5.15% | [3] 16.9% | [4] -17.9% | [5] 3.9% | [6] -14.2%
